Four compounds from PubChem BioAssay can be followed below.

Usually inhibition stands for the drop in the measured response relative to a control, in per cent.

Experiment [1] can be described thus: yeast TOR pathway RPL19A-GFP modulators, primary screen, cell-based, S. cerevisiae, multiplex flow cytometry (AID 1862; in the data active = percent of DMSO control GFP below about 86%;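 note: lower values mimic rapamycin by blocking the RPL19A rise seen in DMSO cells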). To be noted: S. cerevisiae RPL19A-GFP strain, flow cytometry fluorescence, 3 h; at 10 µM; stronger effect = lower value. Background: Flow cytometry measures light scatter and fluorescence of single cells or particles in a stream.
A short description of experiment [2]: modulators of MEP2-GFP levels in yeast, primary screen, S. cerevisiae, multiplex flow cytometry (AID 1867;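 active = GFP response, as percent of the DMSO control, above the screen-wide mean plus 3 SD, about 139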;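 note: median GFP channel fluorescence of barcode-gated MEP2-GFP cells measured by flow cytometry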). To be noted: S. cerevisiae MEP2-GFP strain, 3 h, at 10 µM, stronger effect = higher value, 100% means same as DMSO wells.
A short description of experiment [3]: modulators of CIT2-GFP expression in yeast, primary screen, S. cerevisiae, GFP fusion, multiplex flow cytometry (AID 1870;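 active = percent response above a set limit, the screen-wide mean plus 3 SD, cut at about 130% in these data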;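 note: barcoded CIT2-GFP strain pooled with four other GFP strains with rapamycin as positive control; median GFP fluorescence per well over plate mean of DMSO wells so 100% = DMSO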). To be noted: 3 h, at 10 µM, stronger effect = higher value.
A short description of experiment [4]: modulators of LAP4-GFP expression in yeast, primary screen, S. cerevisiae, multiplex flow cytometry (AID 1873). To be noted: 3 h, at 10 µM, stronger effect = higher value.
The nature of experiment [5]: modulators of AGP1-GFP expression in yeast TOR pathway, primary screen, cell-based, multiplex flow cytometry, S. cerevisiae (AID 1887;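 active = GFP signal above the screen-wide mean plus 3 SD, that is over about 124.5% of the solvent control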;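 note: AGP1-GFP fusion strain of S. cerevisiae within a five-strain barcoded multiplex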). To be noted: 3 h, at 10 µM, stronger effect = higher value.
Experiment [6] is described as follows: inhibitors of CD8+ T cell-vesicle binding, pilot screen, LFA-1/ICAM-1 modulator project, MLPCN validation set, flow cytometry (AID 2523;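 active = response below a set limit, under 55% cells CD8-positive and vesicle-bound, and CD8 cells' 90th-percentile brightness under 279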;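 for vesicle binding response: mean PE anti-B7-1 fluorescence of CD8+ cells relative to row control; 100% = QL9-loaded vesicles with DMSO vehicle in the same plate row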). The settings on record: 2C mouse CD8+ T cells, at 7 µM, stronger effect = lower value; double positive events: measured here: CD8+/vesicle+ event percentage.
Experiment [7] concerns the target Integrin beta-1 (Homo sapiens) + Integrin alpha-4 (Homo sapiens) (UniProt P13612+P05556). Put plainly: inhibition of HUTS-21 binding to VLA-4, pilot screen, VLA-4 allosteric modulator project, U937 cells, HUTS-21 mAb, flow cytometry, validation set (AID 2674;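 active = inhibition above 50%, about 3 SD of the validation set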;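 note: antibody binding induced by the VLA-4 ligand LDV present at three times its Kd; 0% = LDV ligand with antibody and no compound and 100% = antibody without LDV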). To be noted: HUTS-21 LIBS mAb binding, at 6.7 µM, stronger effect = higher value, binding induced by LDV ligand.
Experiment [8] can be described thus: superoxide lowering in aged yeast cells, pilot screen, validation compound set (AID 2706;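 active = superoxide response below 65% of plate, a cut near 3 SD across the whole screen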;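 note: yeast exposed to compound for one week at 30 degrees C before staining; 100% = mean of all compound wells on the same plate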). The settings on record: S. cerevisiae aging, superoxide DHE fluorescence; at 10 µM; stronger effect = lower value.
Experiment [9] has as its target Beta-adrenergic receptor kinase 1 (Homo sapiens) (UniProt P25098). Put plainly: GRK2 binders displacing RNA aptamer, biochemical, validation, human GRK2, bead flow cytometry (AID 488806;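 active = aptamer binding inhibition above 30%, about 3 SD of noise from non-fluorescent compounds; inactive = inhibition at or below 30%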). To be noted: bead-bound GRK2, FAM-aptamer displacement, at 10 µM, stronger effect = higher value.
The target of experiment [10] is Beta-2 adrenergic receptor (Homo sapiens) (UniProt P07550). As to the kind of experiment: beta2AR agonists driving receptor internalization, pilot screen, cell-based, FAP fluorogen, flow cytometry, validation set (AID 504459;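 active = percent response above 42, roughly 3 SD of non-fluorescent test compounds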;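 note: agonist-driven loss of surface beta2AR via internalization measured by FAP dye flow cytometry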). The settings on record: Am2.2-beta2AR cells, FAP surface receptor flow cytometry; at 10 µM; stronger effect = higher value.
Chain of Beta-2 adrenergic receptor (Homo sapiens) (P07550 whole entry, looked up): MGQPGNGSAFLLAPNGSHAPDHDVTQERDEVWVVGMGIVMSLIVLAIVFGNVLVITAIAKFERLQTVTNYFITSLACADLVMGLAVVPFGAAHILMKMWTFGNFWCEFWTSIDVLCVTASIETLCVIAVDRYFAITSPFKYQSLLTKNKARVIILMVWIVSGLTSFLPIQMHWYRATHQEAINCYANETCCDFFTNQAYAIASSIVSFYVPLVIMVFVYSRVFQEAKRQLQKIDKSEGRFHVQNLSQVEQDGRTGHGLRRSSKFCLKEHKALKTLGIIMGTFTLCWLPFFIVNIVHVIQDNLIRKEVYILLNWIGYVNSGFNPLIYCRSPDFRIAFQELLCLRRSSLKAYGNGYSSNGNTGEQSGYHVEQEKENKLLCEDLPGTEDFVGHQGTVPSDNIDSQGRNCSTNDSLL
Experiment [11] deals with AP-2 complex subunit beta (Homo sapiens) (UniProt P63010). Put plainly: inhibitors of arrestin peptide binding to AP2, pilot screen, biochemical, validation set, GST-AP2 beads, flow cytometry (AID 504541;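 active = inhibition above 54%, about 3 SD of non-fluorescent compounds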;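 note: AP2 carries R879A mutation and is captured from E. coli lysate; bead-bound FITC arrestin peptide fluorescence measuring arrestin peptide binding to AP2; 0% = DMSO wells and 100% = excess unlabeled arrestin peptide control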). The settings on record: FITC arrestin peptide, at 10 µM, stronger effect = higher value, AP2 beta2 appendage fragment, R879A mutant.
Chain of AP-2 complex subunit beta (Homo sapiens) (P63010 whole entry, looked up, the tested form may be a part, one chain of several): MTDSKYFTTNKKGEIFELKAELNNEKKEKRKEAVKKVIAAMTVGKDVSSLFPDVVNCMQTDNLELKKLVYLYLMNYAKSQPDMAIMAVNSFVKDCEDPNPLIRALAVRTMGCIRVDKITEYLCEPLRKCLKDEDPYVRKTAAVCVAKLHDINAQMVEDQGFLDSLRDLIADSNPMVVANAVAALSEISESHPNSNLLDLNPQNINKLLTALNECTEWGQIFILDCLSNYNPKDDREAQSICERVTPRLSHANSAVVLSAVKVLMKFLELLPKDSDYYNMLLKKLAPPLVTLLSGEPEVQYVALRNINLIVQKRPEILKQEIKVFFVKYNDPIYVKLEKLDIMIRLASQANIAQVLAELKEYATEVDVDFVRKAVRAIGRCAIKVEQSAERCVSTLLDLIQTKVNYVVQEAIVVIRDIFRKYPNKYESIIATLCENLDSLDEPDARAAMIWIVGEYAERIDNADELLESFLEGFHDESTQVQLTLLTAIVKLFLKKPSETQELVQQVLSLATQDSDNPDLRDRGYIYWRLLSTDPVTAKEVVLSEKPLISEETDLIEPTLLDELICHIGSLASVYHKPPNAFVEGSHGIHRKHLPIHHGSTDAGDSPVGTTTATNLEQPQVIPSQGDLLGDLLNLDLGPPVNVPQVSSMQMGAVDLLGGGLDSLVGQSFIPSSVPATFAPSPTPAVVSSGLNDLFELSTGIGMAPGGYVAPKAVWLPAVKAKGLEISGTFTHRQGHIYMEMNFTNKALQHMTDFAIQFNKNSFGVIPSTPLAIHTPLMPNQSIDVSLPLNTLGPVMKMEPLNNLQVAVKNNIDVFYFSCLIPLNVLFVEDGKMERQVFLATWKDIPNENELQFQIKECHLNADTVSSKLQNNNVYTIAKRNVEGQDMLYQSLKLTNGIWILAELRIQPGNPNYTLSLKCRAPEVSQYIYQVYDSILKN
A short description of experiment [12]: yeast V-ATPase proton transport modulators, S. cerevisiae, pHLuorin, HTS validation (AID 504600; in the data active = response above about 15%;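 note: plate controls were DMSO for no effect and reference compound for full effect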). The settings on record: S. cerevisiae pHLuorin cytosolic pH, at 10 µM, stronger effect = higher value.
In experiment [13] the test system is anti-desmoglein-3 scFv antibody binding to human DSG3. As to the kind of experiment: inhibitors of anti-DSG3 scFv binding to DSG3, pilot screen, biochemical, validation compound set, bead-based, flow cytometry (AID 588368;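 active = binding below the plate cutoff, the plate median minus 3 SD, with a reading above zero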;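 note: signal is the median channel fluorescence of bead-bound GFP antibody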). The settings on record: Protein G beads, DSG3-Fc, scFv-GFP binding, at 10 µM, stronger effect = lower value.
Experiment [14] in a line: inhibitors of fungal efflux pumps CDR1, CDR2, MDR1, pilot screen, validation compound set, multiplex, phenotypic (AID 588506;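 active = efflux inhibition above 0.42, the validation set average plus 4 SD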;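 note: Nile Red retained in cells so higher fluorescence means more efflux inhibition; 0 = negative control wells and 1 = enniatin B 25 µM full block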). To be noted: S. cerevisiae pump-expressing triplex, Nile Red efflux flow cytometry; at 10 µM; stronger effect = higher value; the pumps come from Candida albicans.
Experiment [15] concerns the target ATP-binding cassette sub-family B member 6 (Homo sapiens) (UniProt Q9NP58). As to the kind of experiment: ABCB6 transporter inhibitors, pilot screen, K562-ABCB6 cells, flow cytometry, validation set (AID 588550;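 active = inhibition above the screen-wide mean plus 3 SD, about 51%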;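 note: 0% = DMSO wells and 100% = benzethonium chloride 70 µM positive control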). The settings on record: K562-ABCB6 porphyrin accumulation, 1 h, at 10 µM, stronger effect = higher value.
The nature of experiment [16]: promoters of myeloid differentiation in arrested cells, primary screen, cell-based, GFP/MAC1 double positive, flow cytometry, validation set (AID 588685;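 active = differentiation response of at least 50%, scaled between solvent and reference control, from cells with both markers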;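 note: compound exposure lasts four days before antibody staining and flow analysis; 0% = DMSO wells and 100% = 5 µM fulvestrant positive control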). To be noted: ER-HoxA9 marrow cells, stronger effect = higher value, normalized: vehicle 0, fulvestrant 100.

Results filed as inconclusive are left out. The source made the active and inactive calls.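 Rule for the calls, unless noted: active = GFP signal, as percent of the solvent control, above the screen mean plus 3 SD, about 149; inconclusive = no reading because the compound's own fluorescence upset strain identification; inactive = the rest.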

Chain of Beta-adrenergic receptor kinase 1 (Homo sapiens) (P25098 whole entry, looked up): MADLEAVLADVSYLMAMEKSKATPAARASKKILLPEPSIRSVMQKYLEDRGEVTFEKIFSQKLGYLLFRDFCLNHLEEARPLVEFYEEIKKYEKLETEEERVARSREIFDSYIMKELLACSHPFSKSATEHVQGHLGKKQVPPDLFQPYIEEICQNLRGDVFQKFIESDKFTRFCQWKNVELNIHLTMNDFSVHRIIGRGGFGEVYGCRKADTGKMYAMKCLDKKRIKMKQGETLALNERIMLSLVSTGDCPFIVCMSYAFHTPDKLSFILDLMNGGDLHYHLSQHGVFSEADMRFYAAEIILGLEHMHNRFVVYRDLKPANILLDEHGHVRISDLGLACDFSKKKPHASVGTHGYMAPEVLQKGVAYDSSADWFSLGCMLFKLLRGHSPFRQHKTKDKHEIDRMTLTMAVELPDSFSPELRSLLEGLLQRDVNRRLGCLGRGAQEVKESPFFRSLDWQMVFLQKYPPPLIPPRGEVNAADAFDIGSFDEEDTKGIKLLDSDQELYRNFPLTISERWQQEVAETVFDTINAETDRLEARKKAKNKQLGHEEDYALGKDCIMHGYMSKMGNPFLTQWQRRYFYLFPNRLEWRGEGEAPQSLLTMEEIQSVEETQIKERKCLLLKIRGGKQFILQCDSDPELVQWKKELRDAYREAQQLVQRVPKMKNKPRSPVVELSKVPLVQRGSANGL
Chain of ATP-binding cassette sub-family B member 6 (Homo sapiens) (Q9NP58 whole entry, looked up): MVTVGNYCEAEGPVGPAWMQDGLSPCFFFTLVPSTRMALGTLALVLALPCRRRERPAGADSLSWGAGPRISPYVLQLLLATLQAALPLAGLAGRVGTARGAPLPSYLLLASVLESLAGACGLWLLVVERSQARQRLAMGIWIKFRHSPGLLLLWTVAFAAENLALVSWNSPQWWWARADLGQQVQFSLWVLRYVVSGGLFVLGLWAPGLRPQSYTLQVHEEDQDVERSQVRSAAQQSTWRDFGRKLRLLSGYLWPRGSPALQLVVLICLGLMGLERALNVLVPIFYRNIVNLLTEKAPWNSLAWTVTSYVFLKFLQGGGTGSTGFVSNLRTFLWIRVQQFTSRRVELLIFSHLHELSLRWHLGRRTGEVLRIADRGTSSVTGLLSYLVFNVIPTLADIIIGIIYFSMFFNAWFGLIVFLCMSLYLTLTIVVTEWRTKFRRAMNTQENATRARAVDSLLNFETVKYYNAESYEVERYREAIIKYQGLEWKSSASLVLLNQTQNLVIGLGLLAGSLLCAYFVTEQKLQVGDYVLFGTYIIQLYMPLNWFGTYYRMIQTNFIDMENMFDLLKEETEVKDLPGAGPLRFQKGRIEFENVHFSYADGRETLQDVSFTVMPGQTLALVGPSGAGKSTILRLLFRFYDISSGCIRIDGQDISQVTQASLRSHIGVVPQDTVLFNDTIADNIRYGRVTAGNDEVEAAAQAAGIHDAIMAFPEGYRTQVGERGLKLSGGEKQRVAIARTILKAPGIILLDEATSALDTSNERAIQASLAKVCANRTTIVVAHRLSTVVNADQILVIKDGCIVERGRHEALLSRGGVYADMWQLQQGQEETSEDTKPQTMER
Chain of Integrin beta-1 (Homo sapiens) + Integrin alpha-4 (Homo sapiens) (P05556 whole entry, looked up): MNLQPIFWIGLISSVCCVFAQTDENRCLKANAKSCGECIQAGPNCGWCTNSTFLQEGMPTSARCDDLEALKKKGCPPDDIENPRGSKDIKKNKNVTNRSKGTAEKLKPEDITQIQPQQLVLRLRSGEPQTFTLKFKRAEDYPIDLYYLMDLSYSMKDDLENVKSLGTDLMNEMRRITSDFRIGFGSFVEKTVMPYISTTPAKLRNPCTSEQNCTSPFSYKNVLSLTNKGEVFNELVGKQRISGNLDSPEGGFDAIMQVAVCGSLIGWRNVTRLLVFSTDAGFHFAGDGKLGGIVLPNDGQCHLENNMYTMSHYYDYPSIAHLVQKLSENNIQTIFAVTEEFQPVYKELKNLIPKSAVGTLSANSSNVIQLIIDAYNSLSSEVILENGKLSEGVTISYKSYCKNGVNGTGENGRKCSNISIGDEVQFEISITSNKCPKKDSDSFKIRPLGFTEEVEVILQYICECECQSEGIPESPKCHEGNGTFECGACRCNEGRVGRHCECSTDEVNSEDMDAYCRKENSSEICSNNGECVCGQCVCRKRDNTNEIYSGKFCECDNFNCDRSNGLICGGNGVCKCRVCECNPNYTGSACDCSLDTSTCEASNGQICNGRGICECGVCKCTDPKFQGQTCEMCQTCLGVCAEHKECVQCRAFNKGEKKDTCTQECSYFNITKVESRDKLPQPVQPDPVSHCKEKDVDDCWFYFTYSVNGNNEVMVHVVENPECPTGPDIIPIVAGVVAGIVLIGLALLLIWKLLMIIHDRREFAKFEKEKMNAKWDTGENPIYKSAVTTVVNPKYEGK
Chain of Integrin beta-1 (Homo sapiens) + Integrin alpha-4 (Homo sapiens) (P13612 whole entry, looked up): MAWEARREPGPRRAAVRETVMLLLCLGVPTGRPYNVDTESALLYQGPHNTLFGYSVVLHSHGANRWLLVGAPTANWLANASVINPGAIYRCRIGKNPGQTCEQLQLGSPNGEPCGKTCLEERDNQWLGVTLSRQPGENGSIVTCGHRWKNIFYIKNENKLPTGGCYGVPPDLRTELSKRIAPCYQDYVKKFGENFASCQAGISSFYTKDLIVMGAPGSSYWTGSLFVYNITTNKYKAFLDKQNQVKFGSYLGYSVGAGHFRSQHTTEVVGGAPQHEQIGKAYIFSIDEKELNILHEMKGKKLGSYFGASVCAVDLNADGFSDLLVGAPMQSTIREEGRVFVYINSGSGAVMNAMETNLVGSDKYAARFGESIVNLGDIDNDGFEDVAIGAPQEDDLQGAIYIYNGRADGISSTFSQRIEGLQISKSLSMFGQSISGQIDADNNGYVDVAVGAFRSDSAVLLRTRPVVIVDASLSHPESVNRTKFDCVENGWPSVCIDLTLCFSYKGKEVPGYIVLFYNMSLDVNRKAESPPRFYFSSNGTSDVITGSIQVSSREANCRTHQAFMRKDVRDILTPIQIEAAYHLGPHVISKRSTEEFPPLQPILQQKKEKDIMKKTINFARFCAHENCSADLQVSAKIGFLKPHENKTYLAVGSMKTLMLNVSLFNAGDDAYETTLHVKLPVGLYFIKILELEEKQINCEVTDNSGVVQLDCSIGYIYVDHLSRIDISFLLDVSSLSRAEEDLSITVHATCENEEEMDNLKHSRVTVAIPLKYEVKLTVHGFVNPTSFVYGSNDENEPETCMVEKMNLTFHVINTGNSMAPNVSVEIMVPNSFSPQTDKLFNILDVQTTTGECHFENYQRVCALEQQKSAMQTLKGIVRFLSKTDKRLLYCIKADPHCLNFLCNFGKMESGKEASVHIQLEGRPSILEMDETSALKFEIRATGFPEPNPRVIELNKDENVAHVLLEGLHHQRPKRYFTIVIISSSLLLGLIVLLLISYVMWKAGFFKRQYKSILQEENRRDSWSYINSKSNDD

As for `CCC1(c2ccccc2)NC(=S)N(c2ccc(C)c(C)c2)N1` (stereo not drawn), the percent of DMSO control GFP in [1] is 100% (inactive). Moreover, the GFP response vs DMSO is 106% (inactive) in experiment [2] and 108% (inactive) in experiment [4]. Also, in experiment [3], the percent response of DMSO control is 105% (inactive). In experiment [5], the GFP response, % of DMSO was 108% (inactive). For the same compound, the double positive events in experiment [6] was determined as 59.8%. Moreover, in experiment [6], the vesicle binding response is 184% (inactive). In addition, the inhibition is 5.69% (inactive) in experiment [7], 1.79% (inactive) in [11] and 3% (inactive) in experiment [15]. The superoxide response (% of plate) in experiment [8] is 107% (inactive). In addition, the aptamer binding inhibition in experiment [9] was 2% (inactive). The values for the response in [10] and in [12] were -12.6% (inactive) and 2.75% (inactive), respectively. In experiment [13], the binding (% of control) was 105% (inactive). Also, the efflux inhibition (fraction of control) in experiment [14] is 0.04 (inactive). Moreover, the differentiation response in experiment [16] was -12.9% (inactive).
For `COc1ccc(/C=C2\CC/C(=C\c3ccc(OC)c(OC)c3)C2=O)cc1OC`, in experiment [1], the percent of DMSO control GFP is 99.8% (inactive). In addition, the figures for the GFP response vs DMSO in [2] and in [4] were 103% (inactive) and 97.2% (inactive), respectively. Besides, the percent response of DMSO control in [3] is 97.1% (inactive). In addition, in [5], the GFP response, % of DMSO was 96.6% (inactive). The compound also came in with a double positive events in [6] of 59.8%. Moreover, the vesicle binding response in [6] is 254% (inactive). The inhibition in experiment [7] is -18.9% (inactive); in experiment [11], 0.71% (inactive); in experiment [15], 2% (inactive). Moreover, the superoxide response (% of plate) in experiment [8] is 99% (inactive). Besides, in [9], the aptamer binding inhibition is 3% (inactive). Besides, the response was 17.4% (inactive) in experiment [10] and -0.5% (inactive) in experiment [12]. The binding (% of control) in experiment [13] is 98.8% (inactive). For the same compound, the efflux inhibition (fraction of control) in experiment [14] was 0.1 (inactive). Moreover, the differentiation response in experiment [16] was -5.68% (inactive).
As for `CN(C)C(=O)Oc1ccc[n+](C)c1`, the percent of DMSO control GFP in experiment [1] is 102% (inactive). In addition, the GFP response vs DMSO was 106% (inactive) in [2] and 94.7% (inactive) in [4]. The percent response of DMSO control in experiment [3] was 94.2% (inactive). Besides, the GFP response, % of DMSO in experiment [5] is 95.9% (inactive). For the same compound, in experiment [6], the double positive events was found to be 62.3%. Besides, the vesicle binding response in experiment [6] was 1200% (inactive). Moreover, the inhibition in experiment [7] was 0.58% (inactive); in experiment [11], 16.8% (inactive); in experiment [15] it was 13% (inactive). For the same compound, the superoxide response (% of plate) in experiment [8] is 104% (inactive). The aptamer binding inhibition in experiment [9] was 4% (inactive). Besides, the response in experiment [10] is 0.34% (inactive); in experiment [12], -1.45% (inactive). For the same compound, in experiment [13], the binding (% of control) was 103% (inactive). For the same compound, the efflux inhibition (fraction of control) in experiment [14] is -0.1 (inactive). In experiment [16], the differentiation response was -1.71% (inactive).
`NCCc1ccc(O)c(O)c1`: in experiment [1], the percent of DMSO control GFP is 98.2% (inactive). Moreover, the GFP response vs DMSO is 107% (inactive) in experiment [2] and 92% (inactive) in experiment [4]. The percent response of DMSO control in experiment [3] was 93.1% (inactive). Also, the GFP response, % of DMSO in experiment [5] was 95.6% (inactive). The compound also came in with a double positive events in [6] of 65.4%. Moreover, the vesicle binding response in experiment [6] was 831% (inactive). Further, the inhibition in experiment [7] was -10.8% (inactive); in experiment [11], 11.9% (inactive); in experiment [15] it was 6% (inactive). Moreover, the superoxide response (% of plate) in [8] is 90.7% (inactive). The aptamer binding inhibition in [9] was 3% (inactive). For the same compound, the response in [10] is 11.2% (inactive); in experiment [12], -0.98% (inactive). The binding (% of control) in experiment [13] was 94.3% (inactive). In addition, the efflux inhibition (fraction of control) in [14] was 0.08 (inactive). The differentiation response in experiment [16] is 5.13% (inactive).
